Experimental findings from PubChem BioAssay (EPA / NIEHS) are described below.

Results filed as inconclusive are left out. Calls of active or inactive are those of the source. Rule for the calls: active = hit-call score of the fitted dose curve at least 0.9, where 1 is the maximum; inconclusive = response in the unintended direction; inactive = score below 0.9.

The nature of test [1]: ATG_GAL4_TRANS: Attagene TRANS-FACTORIAL HepG2 Assay for GAL4 (Internal Marker) (AID 2282976). The settings on record: HepG2 Attagene TRANS GAL4 internal marker reporter. An outline of the steps:
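Liver HepG2 line bearing multiplexed GAL4-UAS reporter constructs; 24 h chemical treatment. Transcripts were quantified as fluorescent fragments on capillary electrophoresis after RT-PCR and HpaI cut, with activity fitted upward from DMSO.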

Test [2] has as its target Bile acid receptor (Homo sapiens) (UniProt Q96RI1). Kind of test: ATG_FXR_TRANS: Attagene TRANS-FACTORIAL HepG2 Assay for Farnesoid X Receptor (FXR) (AID 2282979).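 Note: hits raise reporter mRNA above DMSO so AC50 marks FXR activation.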 The settings on record: HepG2 Attagene TRANS FXR-GAL4 reporter transcription. An outline of the steps:
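After 24 h chemical treatment of transfected HepG2 cells, GAL4-UAS reporter transcripts driven by an exogenous FXR-GAL4 fusion were measured by RT-PCR and capillary electrophoresis. Increases over DMSO were fitted.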

For test [3], the target named is Oxysterols receptor LXR-alpha (Homo sapiens) (UniProt Q13133). Kind of test: ATG_LXRa_TRANS: Attagene TRANS-FACTORIAL HepG2 Assay for human Liver X Receptor alpha (LXRa) (AID 2282980). The settings on record: HepG2 Attagene TRANS reporter, LXRa transactivation. The method, boiled down:
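In this multiplexed TRANS system, compounds act on HepG2 cells carrying GAL4-UAS reporter units and a receptor-GAL4 fusion for 24 h. Induced reporter RNA is amplified, fluorescently labelled and sized by capillary electrophoresis, with DMSO as baseline.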

Test [4] has as its target Hepatocyte nuclear factor 4-alpha (Homo sapiens) (UniProt P41235). Kind of test: ATG_HNF4a_TRANS: Attagene TRANS-FACTORIAL HepG2 Assay for human Hepatocyte Nuclear Factor 4 alpha (HNF4a) (AID 2282982). The settings on record: HepG2 HNF4a transactivation reporter, mRNA readout. An outline of the steps:
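HepG2 cells transiently transfected with multiplexed GAL4-UAS reporter units responsive to chimeric NR-GAL4 proteins; compound exposure 24 h. Reporter mRNA quantified by RT-PCR, 6-FAM labelling, HpaI digestion and capillary electrophoresis; gain of signal versus DMSO baseline.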

Test [5] in a line: ATG_M_06_TRANS: Attagene TRANS-FACTORIAL HepG2 Assay for M06 Transcription Factor (Internal Marker) (AID 2282983).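 Note: reporter transcript level by RT-PCR then capillary electrophoresis fluorescence.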 The settings on record: HepG2 Attagene TRANS M06 internal marker reporter. An outline of the steps: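 Internal-marker background readout from a multiplexed TRANS reporter system in HepG2; 24 h dosing; mRNA induction quantified by RT-PCR plus capillary electrophoresis fluorescence; DMSO as negative control and baseline.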

The target in test [6] is Oxysterols receptor LXR-beta (Homo sapiens) (UniProt P55055). The test can be described thus: ATG_LXRb_TRANS: Attagene TRANS-FACTORIAL HepG2 Assay for human Liver X Receptor beta (LXRb) (AID 2282981). The settings on record: HepG2 Attagene TRANS GAL4-LXRb reporter, mRNA. An outline of the steps:
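HepG2 cells transiently transfected with multiple reporter transcription units carrying chimeric NR-Gal4 proteins acting on GAL4-UAS reporters; compound exposure 24 h. Reporter mRNA quantified by RT-PCR, 6-FAM labelling, HpaI digestion and capillary electrophoresis; gain of signal versus DMSO.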

Test [7] has as its target Nuclear receptor subfamily 4 group A member 2 (Homo sapiens) (UniProt P43354). Kind of test: ATG_NURR1_TRANS: Attagene TRANS-FACTORIAL HepG2 Assay for human Nuclear Receptor Related Protein 1 (NURR1) (AID 2282985). The settings on record: HepG2 Attagene TRANS reporter, mRNA readout. An outline of the steps:
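HepG2 cells transiently transfected with GAL4-UAS reporter units and chimeric NR-Gal4 constructs; chemical exposure 24 h. Reporter mRNA quantified by RT-PCR, fluorescent labelling and capillary electrophoresis; gain of signal fitted relative to DMSO baseline.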

Test [8] can be described thus: ATG_M_32_TRANS: Attagene TRANS-FACTORIAL HepG2 Assay for M32 Transcription Factor (Internal Marker) (AID 2282984).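 Note: transcript level of a background control reporter unit measured by RT-PCR and capillary electrophoresis.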 The settings on record: HepG2 Attagene TRANS M32 internal marker reporter. An outline of the steps:
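HepG2 cells transiently transfected with multiple GAL4-UAS reporter transcription units, dosed for 24 hours; reporter mRNA quantified by RT-PCR, 6-FAM primer extension, HpaI digestion and capillary electrophoresis. Gain-of-signal fitted versus DMSO baseline; internal background-control marker.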

The target in test [9] is Glucocorticoid receptor (Homo sapiens) (UniProt P04150). The test can be described thus: ATG_GR_TRANS: Attagene TRANS-FACTORIAL HepG2 Assay for human Glucocorticoid Receptor (GR) (AID 2282978).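 Note: activators score as hits since higher reporter transcript over DMSO is fitted.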 The settings on record: HepG2 Attagene TRANS GR reporter, mRNA transcription. An outline of the steps: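 After 24 h incubation with test chemical, transfected HepG2 cells were lysed for RNA; reporter cDNA was amplified, FAM-labelled, HpaI-digested and sized on a capillary analyser. Signal gain relative to DMSO was scored.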

Test [10] has as its target Estrogen-related receptor gamma (Homo sapiens) (UniProt P62508). Kind of test: ATG_ERRg_TRANS: Attagene TRANS-FACTORIAL HepG2 Assay for human Estrogen-Related Receptor gamma (ERRg) (AID 2282977).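 Note: hits increase reporter signal over DMSO so potencies reflect activators.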 The settings on record: HepG2 Attagene TRANS reporter, ERRg transactivation. An outline of the steps:
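HepG2 cells transiently transfected with multiplexed GAL4-UAS reporter units and chimeric NR-Gal4 constructs were exposed to test chemicals for 24 h. Reporter mRNA was measured by RT-PCR, 6-FAM primer extension, HpaI digestion and capillary electrophoresis; gain-of-signal versus DMSO.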

Sequence of Glucocorticoid receptor (Homo sapiens) (P04150 whole entry, looked up): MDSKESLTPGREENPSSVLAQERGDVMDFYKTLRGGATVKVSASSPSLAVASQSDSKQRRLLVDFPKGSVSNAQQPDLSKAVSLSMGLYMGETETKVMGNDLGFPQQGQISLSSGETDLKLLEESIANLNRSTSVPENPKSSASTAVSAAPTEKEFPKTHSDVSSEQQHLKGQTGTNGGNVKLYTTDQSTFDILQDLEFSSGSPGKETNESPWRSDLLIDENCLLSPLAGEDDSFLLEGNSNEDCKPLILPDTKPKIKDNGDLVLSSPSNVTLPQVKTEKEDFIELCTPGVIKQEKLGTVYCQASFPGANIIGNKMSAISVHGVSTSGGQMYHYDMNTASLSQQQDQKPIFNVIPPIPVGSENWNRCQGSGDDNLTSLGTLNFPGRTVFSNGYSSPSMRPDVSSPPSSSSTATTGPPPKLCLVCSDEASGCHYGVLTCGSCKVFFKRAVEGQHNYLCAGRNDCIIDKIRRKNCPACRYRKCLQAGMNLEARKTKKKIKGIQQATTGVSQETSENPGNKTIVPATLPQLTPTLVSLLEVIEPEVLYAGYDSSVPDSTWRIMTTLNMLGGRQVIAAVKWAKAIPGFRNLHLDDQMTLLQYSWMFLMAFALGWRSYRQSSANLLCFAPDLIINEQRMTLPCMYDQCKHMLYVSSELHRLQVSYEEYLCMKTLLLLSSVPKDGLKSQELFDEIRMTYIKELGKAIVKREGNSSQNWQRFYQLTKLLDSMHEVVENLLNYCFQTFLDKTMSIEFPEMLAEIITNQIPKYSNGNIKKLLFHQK
Sequence of Bile acid receptor (Homo sapiens) (Q96RI1 whole entry, looked up, the tested form may be a part): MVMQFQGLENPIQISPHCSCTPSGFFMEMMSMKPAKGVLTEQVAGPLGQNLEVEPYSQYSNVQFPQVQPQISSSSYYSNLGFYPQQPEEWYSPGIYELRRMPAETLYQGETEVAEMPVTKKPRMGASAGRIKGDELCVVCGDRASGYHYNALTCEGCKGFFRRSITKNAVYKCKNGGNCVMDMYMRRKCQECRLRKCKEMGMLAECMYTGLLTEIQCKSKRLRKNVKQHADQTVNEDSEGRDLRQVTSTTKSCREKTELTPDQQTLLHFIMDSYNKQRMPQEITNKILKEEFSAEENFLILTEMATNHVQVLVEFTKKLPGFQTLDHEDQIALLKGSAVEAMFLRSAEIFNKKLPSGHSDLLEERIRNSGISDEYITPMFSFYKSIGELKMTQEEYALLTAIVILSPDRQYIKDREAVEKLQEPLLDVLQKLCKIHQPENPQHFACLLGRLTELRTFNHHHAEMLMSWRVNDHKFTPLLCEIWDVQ
Sequence of Hepatocyte nuclear factor 4-alpha (Homo sapiens) (P41235 whole entry, looked up, the tested form may be a part): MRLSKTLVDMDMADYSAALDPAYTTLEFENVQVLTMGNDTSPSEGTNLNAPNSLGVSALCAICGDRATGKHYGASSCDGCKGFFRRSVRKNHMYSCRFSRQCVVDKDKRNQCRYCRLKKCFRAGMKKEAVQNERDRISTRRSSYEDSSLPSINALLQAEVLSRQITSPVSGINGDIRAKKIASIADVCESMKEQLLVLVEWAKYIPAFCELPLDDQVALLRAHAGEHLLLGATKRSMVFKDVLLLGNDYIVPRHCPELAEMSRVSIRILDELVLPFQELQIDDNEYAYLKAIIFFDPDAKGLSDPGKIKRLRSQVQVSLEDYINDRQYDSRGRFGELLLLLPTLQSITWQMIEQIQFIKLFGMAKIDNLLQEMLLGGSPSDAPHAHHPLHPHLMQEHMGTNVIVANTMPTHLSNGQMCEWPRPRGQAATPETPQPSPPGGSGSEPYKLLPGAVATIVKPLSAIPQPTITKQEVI
Sequence of Oxysterols receptor LXR-alpha (Homo sapiens) (Q13133 whole entry, looked up, the tested form may be a part): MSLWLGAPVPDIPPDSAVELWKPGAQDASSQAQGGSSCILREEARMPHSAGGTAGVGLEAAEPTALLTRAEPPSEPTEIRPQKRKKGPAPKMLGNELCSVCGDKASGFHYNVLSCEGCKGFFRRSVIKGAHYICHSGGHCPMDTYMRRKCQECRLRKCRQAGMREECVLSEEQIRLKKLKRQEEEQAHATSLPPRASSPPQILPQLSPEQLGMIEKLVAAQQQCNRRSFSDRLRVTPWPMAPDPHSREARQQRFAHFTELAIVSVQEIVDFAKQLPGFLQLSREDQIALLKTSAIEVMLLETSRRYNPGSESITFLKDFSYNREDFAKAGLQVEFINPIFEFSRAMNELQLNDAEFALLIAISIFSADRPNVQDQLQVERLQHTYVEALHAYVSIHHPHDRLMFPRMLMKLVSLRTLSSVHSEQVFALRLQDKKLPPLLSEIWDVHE
Sequence of Oxysterols receptor LXR-beta (Homo sapiens) (P55055 whole entry, looked up, the tested form may be a part): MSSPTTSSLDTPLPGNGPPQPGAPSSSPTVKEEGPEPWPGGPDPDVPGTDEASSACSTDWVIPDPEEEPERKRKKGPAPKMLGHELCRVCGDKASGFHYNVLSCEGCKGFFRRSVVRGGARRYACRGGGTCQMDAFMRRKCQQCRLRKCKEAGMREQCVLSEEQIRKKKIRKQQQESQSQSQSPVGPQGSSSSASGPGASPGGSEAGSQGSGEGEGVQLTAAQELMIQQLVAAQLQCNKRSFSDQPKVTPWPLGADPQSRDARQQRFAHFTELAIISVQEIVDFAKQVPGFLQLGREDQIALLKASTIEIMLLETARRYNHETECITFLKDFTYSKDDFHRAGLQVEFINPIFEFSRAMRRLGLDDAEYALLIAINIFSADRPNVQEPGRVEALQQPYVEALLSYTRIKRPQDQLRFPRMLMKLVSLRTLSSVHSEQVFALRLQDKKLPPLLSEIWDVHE
Sequence of Nuclear receptor subfamily 4 group A member 2 (Homo sapiens) (P43354 whole entry, looked up, the tested form may be a part): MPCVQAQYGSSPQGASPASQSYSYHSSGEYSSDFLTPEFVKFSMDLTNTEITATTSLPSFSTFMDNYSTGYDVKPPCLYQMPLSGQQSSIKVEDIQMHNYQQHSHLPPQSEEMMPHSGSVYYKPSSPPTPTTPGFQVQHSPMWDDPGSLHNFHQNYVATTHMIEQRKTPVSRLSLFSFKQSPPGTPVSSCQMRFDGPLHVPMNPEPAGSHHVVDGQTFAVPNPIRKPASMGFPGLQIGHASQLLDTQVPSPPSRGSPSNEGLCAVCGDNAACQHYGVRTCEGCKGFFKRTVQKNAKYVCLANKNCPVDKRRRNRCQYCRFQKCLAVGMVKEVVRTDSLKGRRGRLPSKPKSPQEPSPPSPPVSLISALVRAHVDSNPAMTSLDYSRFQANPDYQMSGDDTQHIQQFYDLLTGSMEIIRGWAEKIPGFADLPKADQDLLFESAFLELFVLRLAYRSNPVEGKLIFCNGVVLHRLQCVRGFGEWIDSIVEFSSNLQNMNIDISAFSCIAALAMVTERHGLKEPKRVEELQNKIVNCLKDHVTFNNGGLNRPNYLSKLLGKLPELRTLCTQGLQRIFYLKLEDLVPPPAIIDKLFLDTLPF
Sequence of Estrogen-related receptor gamma (Homo sapiens) (P62508 whole entry, looked up, the tested form may be a part): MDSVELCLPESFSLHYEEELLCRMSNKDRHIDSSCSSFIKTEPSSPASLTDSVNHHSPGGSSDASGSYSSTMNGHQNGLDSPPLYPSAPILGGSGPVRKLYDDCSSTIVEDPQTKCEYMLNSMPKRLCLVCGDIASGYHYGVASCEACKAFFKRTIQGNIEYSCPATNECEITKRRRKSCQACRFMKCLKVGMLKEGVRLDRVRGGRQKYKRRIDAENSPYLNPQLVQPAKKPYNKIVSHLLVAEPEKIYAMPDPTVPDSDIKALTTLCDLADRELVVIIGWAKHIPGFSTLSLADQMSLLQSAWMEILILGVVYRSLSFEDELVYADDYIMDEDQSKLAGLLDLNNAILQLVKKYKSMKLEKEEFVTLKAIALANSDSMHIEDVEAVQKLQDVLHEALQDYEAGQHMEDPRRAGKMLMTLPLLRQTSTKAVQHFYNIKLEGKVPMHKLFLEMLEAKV

For `CC(O)C#N` (stereo not drawn), the result in test [1], in test [2], in [3], in test [4] and in test [5] was inactive.
Regarding `CC(C)(C)OOC(C)(C)C`, the outcome in test [1], in test [2], in test [3], in test [6], in test [5] and in test [7] was inactive.
`FC(F)(F)c1ccc(Cl)cc1`: the compound was called inactive in test [1], in test [3], in test [6], in test [4], in [5] and in [8].
Take `FC(F)(F)C(F)(C(F)(F)F)C(F)(F)C(F)(F)CC1CO1` (stereo not drawn): the result in test [9], in test [2], in [6], in [4], in test [5] and in test [8] was inactive.
Take `O=C(O)C(Cl)Cl`: the compound was called inactive in [1], in test [3] and in [5].
As to `Cn1[nH]nnc1=S`, the outcome in [1], in [2], in test [6], in test [5], in test [8] and in [7] was inactive.
Regarding `COC(N)=O`, the result in test [1], in test [3], in test [4] and in [5] was inactive.
Take `O=C(O)C(F)(F)C(F)(F)C(=O)O`: the call in test [10], in test [2], in [3], in [6], in [4] and in test [5] was inactive. For the same compound, in test [7], the outcome was inactive.
The term AC50 denotes the midpoint of the concentration-response curve, whichever way the signal moves. Take `CCOP(=S)(NC(C)C)Oc1ccccc1C(=O)OC(C)C` (stereo not drawn): the compound was classed as inactive in test [10], in test [2], in [4] and in test [5]. Moreover, the AC50 in test [7] was 57.4 µM (active).
Take `NNC(N)=S`: the compound was called inactive in [1], in test [2], in [6] and in test [5].
With `N#Cc1cc([N+](=O)[O-])ccc1N`, the compound was called inactive in test [1], in test [2], in test [6], in [5], in test [8] and in test [7].
For the compound `CCCCc1ccc(O)cc1`, the result in test [1], in test [2], in test [5], in test [8] and in test [7] was inactive.
As to `CCOP(=S)(OCC)SCSCC`, the compound was called inactive in test [9], in test [2], in test [5] and in test [7].
Take `CC1=C(C(=O)Nc2ccccc2)S(=O)(=O)CCO1`: the call in [9], in test [2], in test [3], in [6], in [4] and in test [5] was inactive. Also, the compound was classed as inactive in [7].
`CN(C)C(=O)Cl`: the outcome in test [10], in [6], in test [5] and in [8] was inactive.
Take `COP(=O)(O)OC`: the outcome in [9], in test [2], in test [5] and in test [7] was inactive.
Consider `C/C(=N\NC(=O)Nc1cc(F)cc(F)c1)c1ncccc1C(=O)O`, for which the outcome in test [1], in [2], in test [3], in [4], in test [5] and in test [8] was inactive. Also, the call in [7] was inactive.
For the compound `O=S1(=O)OCC2C(CO1)C1(Cl)C(Cl)=C(Cl)C2(Cl)C1(Cl)Cl` (stereo not drawn), the outcome in [9], in [2], in test [3], in test [5] and in [8] was inactive.
For `CCOP(=S)(OCC)SCn1nnc2ccccc2c1=O`, the compound was classed as inactive in test [10], in test [4] and in test [8]. Moreover, the AC50 in test [2] is 26.5 µM (active); in [7], 100 µM (active).
Take `CC(=O)c1ccc(-c2ccccc2)cc1`: the compound was called inactive in [9], in test [2], in test [3], in test [6], in test [5] and in [8]. For the same compound, the compound was classed as inactive in test [7].
On to `COP(=O)(CCC(=O)NCO)OC`, for which the outcome in test [10], in test [2], in test [3], in test [4], in [5] and in [7] was inactive.
As to `CCOP(=O)(O)C(N)=O`, the compound was called inactive in test [1], in test [2], in [6], in test [5] and in test [8].
In the case of `Clc1ccc(Oc2ccccc2)cc1`, the outcome in test [9], in [2], in test [6], in [5], in test [8] and in [7] was inactive.
Take `CCOP(=S)(Oc1ccc([N+](=O)[O-])cc1)c1ccccc1` (stereo not drawn): the result in [10], in test [5] and in test [7] was inactive.
As to `O=c1[nH]c2ccccc2c(=O)o1`, the result in [1], in [3], in test [5] and in test [7] was inactive.
Take `Nc1ccc(Cl)cc1`: the outcome in [1], in [3], in test [5], in test [8] and in [7] was inactive.
For `O=S(=O)(c1ccc(O)cc1)c1ccc(O)cc1`, the compound was called inactive in [9], in [2], in test [3], in [6], in test [4] and in [5]. Besides, the compound was classed as inactive in test [8].
For the compound `CC(C)(C)N(NC(=O)c1ccc(Cl)cc1)C(=O)c1ccccc1`, the compound was classed as inactive in test [1], in test [2], in test [3], in test [6], in test [5] and in test [7].
